Measurements reported in PubChem BioAssay (EPA / NIEHS).
Inconclusive results are not listed. Active and inactive are the calls of the source. Rule for the calls: active = hit-call score of the fitted dose curve at least 0.9, where 1 is the maximum; inconclusive = response in the unintended direction; inactive = score below 0.9.

Legend:
[1] = molecular target: chicken Estrogen Receptor (ESR1), ESR1 (gene 396099) (UniProt P06212); assay: ATG_chERa_XSP1: Attagene TRANS-FACTORIAL Multi-Species (XSP1) HepG2 Assay for chicken Estrogen Receptor (ESR1) (AID 2283779)
How it was run: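 HepG2 cells transiently transfected with multiplexed GAL4-UAS reporter units expressing chimeric NR-Gal4 proteins; 3 nM 6-alpha-fluorotestosterone present. Reporter mRNA measured 24 h after dosing by RT-PCR, FAM labelling, HpaI digest and capillary electrophoresis; gain of signal versus DMSO.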

[2] = molecular target: Estrogen receptor beta (Homo sapiens) (UniProt Q92731); assay: ATG_hERb_XSP1: Attagene TRANS-FACTORIAL Multi-Species (XSP1) HepG2 Assay for human Estrogen Receptor (ESR2) (AID 2283788)
How it was run: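 Read-out: reporter mRNA induction by RT-PCR, HpaI digestion and capillary electrophoresis fluorescence, fitted in positive direction relative to DMSO baseline. Human liver HepG2 cells expressing ERβ-Gal4 fusion, dosed 24 h, medium containing 3 nM 6-alpha-fluorotestosterone.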

[3] = ATG_M_19_XSP1: Attagene TRANS-FACTORIAL Multi-Species (XSP1) HepG2 Assay for M19 Transcription Factor (Internal Marker) (AID 2283798)
How it was run: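 HepG2 cells transiently transfected with multiplexed GAL4-UAS reporter units, dosed 24 h with 3 nM 6-alpha-fluorotestosterone present for partial AR stimulation. Reporter mRNA measured by RT-PCR with capillary electrophoresis; gain-of-signal fitted relative to DMSO.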

[4] = ATG_M_32_XSP1: Attagene TRANS-FACTORIAL Multi-Species (XSP1) HepG2 Assay for M32 Transcription Factor (Internal Marker) (AID 2283799)
How it was run: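 HepG2 cells transiently transfected with multi-species TRANS reporter units, dosed 24 h with 3 nM 6-alpha-fluorotestosterone present. Internal-marker reporter mRNA quantified by RT-PCR and capillary electrophoresis; positive-direction fit versus DMSO.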

[5] = molecular target: Peroxisome proliferator-activated receptor gamma (Homo sapiens) (UniProt P37231); assay: ATG_hPPARg_XSP1: Attagene TRANS-FACTORIAL Multi-Species (XSP1) HepG2 Assay for human Peroxisome Proliferator-activated Receptor gamma (PPARg) (AID 2283800)
How it was run: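 HepG2 cells transiently transfected with GAL4-UAS reporter units carrying chimeric NR-Gal4 proteins; 3 nM 6-alpha-fluorotestosterone present. After 24 h dosing, reporter mRNA quantified by RT-PCR and capillary electrophoresis; gain of signal relative to DMSO.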

[6] = test system: zebrafish Peroxisome Proliferator-activated Receptor gamma (PPARg), gene 557037; assay: ATG_zfPPARg_XSP1: Attagene TRANS-FACTORIAL Multi-Species (XSP1) HepG2 Assay for zebrafish Peroxisome Proliferator-activated Receptor gamma (PPARg) (AID 2283801)
How it was run: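 HepG2 cells transiently transfected with GAL4-UAS reporter units including a zebrafish PPARg–GAL4 chimera, dosed 24 h with 3 nM 6-alpha-fluorotestosterone present. Reporter mRNA quantified by RT-PCR, FAM labelling, HpaI digestion and capillary electrophoresis; induction versus DMSO.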

[7] = molecular target: mouse Peroxisome Proliferator-activated Receptor gamma (PPARg), Pparg (gene 19016) (UniProt P37238); assay: ATG_mPPARg_XSP1: Attagene TRANS-FACTORIAL Multi-Species (XSP1) HepG2 Assay for mouse Peroxisome Proliferator-activated Receptor gamma (PPARg) (AID 2283802)
How it was run: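 HepG2 cells transiently transfected with GAL4-UAS reporter units driven by mouse PPARg–GAL4 chimera; 3 nM 6-alpha-fluorotestosterone present. After 24 h dosing, reporter mRNA quantified by RT-PCR, fluorescent labelling and capillary electrophoresis; gain of signal versus DMSO.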

[8] = molecular target: Nuclear receptor subfamily 1 group I member 2 (Mus musculus) (UniProt O54915); assay: ATG_mPXR_XSP1: Attagene TRANS-FACTORIAL Multi-Species (XSP1) HepG2 Assay for mouse Pregnane X Receptor (PXR) (AID 2283803)
How it was run: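 Transiently transfected HepG2 cells expressing a receptor-Gal4 chimera drive a GAL4-UAS reporter; 3 nM 6-alpha-fluorotestosterone included. Reporter mRNA read 24 h post-dose by RT-PCR and capillary electrophoresis; gain of signal relative to DMSO.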

[9] = molecular target: human Thyroid hormone Receptor alpha (TRa), THRA (gene 7067) (UniProt P10827); assay: ATG_hTRa_XSP1: Attagene TRANS-FACTORIAL Multi-Species (XSP1) HepG2 Assay for human Thyroid hormone Receptor alpha (TRa) (AID 2283805)
How it was run: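 HepG2 cells transiently transfected with GAL4-UAS reporter units expressing chimeric NR-Gal4 proteins, dosed 24 hours with 3 nM 6-alpha-fluorotestosterone present. Reporter mRNA measured by RT-PCR and capillary electrophoresis; gain of signal fitted versus DMSO.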

[10] = test system: zebrafish Estrogen Receptor (ESR2A), gene 317734; assay: ATG_zfER2a_XSP1: Attagene TRANS-FACTORIAL Multi-Species (XSP1) HepG2 Assay for zebrafish Estrogen Receptor (ESR2A) (AID 2283778)
How it was run: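 HepG2 cells transiently transfected with multiplexed GAL4-UAS reporter units and chimeric NR-GAL4 receptors; 24 h compound exposure with 3 nM 6-alpha-fluorotestosterone present. Reporter mRNA quantified by RT-PCR and capillary electrophoresis, gain-of-signal fitted relative to DMSO.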

[11] = molecular target: Estrogen receptor (Homo sapiens) (UniProt P03372); assay: ATG_hERa_XSP1: Attagene TRANS-FACTORIAL Multi-Species (XSP1) HepG2 Assay for human Estrogen Receptor (ESR1) (AID 2283780)
How it was run: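 HepG2 cells transiently transfected with GAL4-UAS reporter units and chimeric NR-Gal4 constructs; 24 h after dosing, reporter mRNA quantified by RT-PCR and capillary electrophoresis. Medium contained 3 nM 6-alpha-fluorotestosterone; activity fitted as gain-of-signal versus DMSO.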

[12] = test system: turtle Estrogen Receptor (ESR1), gene 101933533; assay: ATG_trERa_XSP1: Attagene TRANS-FACTORIAL Multi-Species (XSP1) HepG2 Assay for turtle Estrogen Receptor (ESR1) (AID 2283781)
How it was run: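 HepG2 cells transiently transfected with GAL4-UAS reporter units and chimeric NR-Gal4 constructs, dosed for 24 h with 3 nM 6-alpha-fluorotestosterone present. Reporter mRNA was quantified by RT-PCR, fluorescent labelling and capillary electrophoresis, with gain of signal fitted relative to DMSO.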

[13] = ATG_M_06_XSP1: Attagene TRANS-FACTORIAL Multi-Species (XSP1) HepG2 Assay for M06 Transcription Factor (Internal Marker) (AID 2283790)
How it was run: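 Transfected HepG2 multi-reporter system treated 24 h in the presence of 3 nM 6-alpha-fluorotestosterone. The M06 internal marker transcript was quantified by RT-PCR with capillary electrophoresis as a background control, and gain of signal was scored versus DMSO.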

[14] = ATG_M_61_XSP1: Attagene TRANS-FACTORIAL Multi-Species (XSP1) HepG2 Assay for M61 Transcription Factor (Internal Marker) (AID 2283797)
How it was run: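 HepG2 cells transiently transfected with multiplexed GAL4-driven reporter units, dosed 24 h with 3 nM 6-alpha-fluorotestosterone present. Reporter mRNA quantified by RT-PCR, 6-FAM labelling, HpaI digestion and capillary electrophoresis; internal-marker background control, gain of signal versus DMSO.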

[15] = molecular target: frog Thyroid hormone Receptor alpha (TRa), thra-a (gene 397942) (UniProt P15204); assay: ATG_frTRa_XSP1: Attagene TRANS-FACTORIAL Multi-Species (XSP1) HepG2 Assay for frog Thyroid hormone Receptor alpha (TRa) (AID 2283804)
How it was run: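 HepG2 cells transiently transfected with frog TRa-GAL4 chimeric reporter units, dosed 24 hr with 3 nM 6-alpha-fluorotestosterone present; reporter mRNA quantified by RT-PCR, fluorescent labelling and capillary electrophoresis, gain of signal versus DMSO.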

[16] = molecular target: AR (gene 367) (UniProt P10275); assay: ACEA_AR_antagonist_80hr: ACEA Biosciences xCELLigence Real-Time Cell Analysis on Androgen Receptor Antagonism for Proliferation (AID 2283787);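 note: hits lower the impedance growth signal relative to DMSO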
How it was run: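 Impedance readout (RT-CES), 80 h post-dose; loss-of-signal vs DMSO baseline. 22Rv1 cells in assay medium. Compounds: 8-pt 1:4 series, max 100 uM final, up to 0.5% DMSO; n = 2.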

[17] = molecular target: AR (gene 367) (UniProt P10275); assay: ACEA_AR_agonist_80hr: ACEA Biosciences xCELLigence Real-Time Cell Analysis on Androgen Receptor Agonism for Proliferation (AID 2283783);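 note: hits increase impedance growth signal above DMSO baseline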
How it was run: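 22Rv1 human prostate cancer cells were seeded after preconditioning in assay medium and monitored overnight, then dosed in an eight-point 1:4 dilution series from 100 uM (≤0.5% DMSO). Impedance-based growth was read at 80 h, gain-of-signal versus DMSO.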

[18] = STM_H9_NormalizedViability: Cytotoxicity Assessment at 120 hours in the Stemina devTOX quickPredict H9 human embryonic stem cell (hESC)-based Assay (AID 2283784)
How it was run: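 Pluripotent H9 hESCs were exposed, with chemical and media replaced every 24 h. Viability was read by CellTiter-Fluor fluorescence, background-corrected and normalized to the 0.1% DMSO neutral control per plate. Loss of signal was fitted.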

[19] = test system: turtle Androgen Receptor (AR), gene 101947425; assay: ATG_trAR_XSP1: Attagene TRANS-FACTORIAL Multi-Species (XSP1) HepG2 Assay for turtle Androgen Receptor (AR) (AID 2283786)
How it was run: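 HepG2 cells transiently transfected with a turtle AR–GAL4 chimera and GAL4-UAS reporter, co-treated with 3 nM 6-alpha-fluorotestosterone for partial stimulation. Reporter mRNA is quantified at 24 h by RT-PCR and capillary electrophoresis, gain-of-signal versus DMSO.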

Measured: AC50

Nuclear receptor subfamily 1 group I member 2 (Mus musculus), sequence (O54915 whole entry, looked up, the tested form may be a part): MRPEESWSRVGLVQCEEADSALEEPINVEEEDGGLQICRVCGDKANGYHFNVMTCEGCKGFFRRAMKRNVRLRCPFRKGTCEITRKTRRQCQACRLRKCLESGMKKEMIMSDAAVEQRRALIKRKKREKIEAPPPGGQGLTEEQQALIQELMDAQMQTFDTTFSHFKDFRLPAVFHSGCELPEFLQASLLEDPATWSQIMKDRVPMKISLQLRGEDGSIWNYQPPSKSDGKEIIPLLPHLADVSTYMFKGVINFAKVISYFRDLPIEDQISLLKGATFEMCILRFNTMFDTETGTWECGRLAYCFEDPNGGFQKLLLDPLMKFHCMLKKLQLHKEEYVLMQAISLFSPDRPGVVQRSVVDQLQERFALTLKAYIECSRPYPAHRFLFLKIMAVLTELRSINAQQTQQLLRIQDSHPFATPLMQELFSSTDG
human Thyroid hormone Receptor alpha (TRa), THRA (gene 7067), sequence (P10827 whole entry, looked up, the tested form may be a part): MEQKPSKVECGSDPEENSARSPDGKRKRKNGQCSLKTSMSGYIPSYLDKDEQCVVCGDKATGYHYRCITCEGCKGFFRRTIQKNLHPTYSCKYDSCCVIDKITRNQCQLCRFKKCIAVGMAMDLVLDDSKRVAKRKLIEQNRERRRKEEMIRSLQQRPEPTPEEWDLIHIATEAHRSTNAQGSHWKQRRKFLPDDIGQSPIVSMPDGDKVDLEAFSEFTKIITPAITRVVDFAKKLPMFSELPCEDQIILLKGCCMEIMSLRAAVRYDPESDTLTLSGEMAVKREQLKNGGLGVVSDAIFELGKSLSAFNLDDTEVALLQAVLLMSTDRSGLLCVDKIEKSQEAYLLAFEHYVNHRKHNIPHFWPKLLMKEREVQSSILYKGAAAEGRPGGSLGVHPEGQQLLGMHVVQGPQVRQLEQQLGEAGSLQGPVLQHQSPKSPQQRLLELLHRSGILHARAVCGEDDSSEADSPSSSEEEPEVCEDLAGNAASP
chicken Estrogen Receptor (ESR1), ESR1 (gene 396099), sequence (P06212 whole entry, looked up, the tested form may be a part): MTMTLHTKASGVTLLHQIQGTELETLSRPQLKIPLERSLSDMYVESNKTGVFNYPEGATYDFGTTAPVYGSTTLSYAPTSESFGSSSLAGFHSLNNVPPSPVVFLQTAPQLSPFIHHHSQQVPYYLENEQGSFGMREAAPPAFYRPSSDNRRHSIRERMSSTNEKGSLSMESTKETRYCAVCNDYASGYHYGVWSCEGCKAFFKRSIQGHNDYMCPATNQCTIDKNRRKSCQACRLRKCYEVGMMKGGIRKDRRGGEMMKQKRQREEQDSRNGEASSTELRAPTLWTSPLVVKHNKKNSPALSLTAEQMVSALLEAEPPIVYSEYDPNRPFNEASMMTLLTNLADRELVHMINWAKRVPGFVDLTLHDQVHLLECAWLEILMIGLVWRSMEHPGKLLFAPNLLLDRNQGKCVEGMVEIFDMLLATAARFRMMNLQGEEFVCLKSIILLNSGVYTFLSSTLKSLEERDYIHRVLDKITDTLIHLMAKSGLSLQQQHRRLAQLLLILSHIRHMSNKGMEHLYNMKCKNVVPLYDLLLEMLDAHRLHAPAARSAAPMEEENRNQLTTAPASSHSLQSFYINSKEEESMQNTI
mouse Peroxisome Proliferator-activated Receptor gamma (PPARg), Pparg (gene 19016), sequence (P37238 whole entry, looked up, the tested form may be a part): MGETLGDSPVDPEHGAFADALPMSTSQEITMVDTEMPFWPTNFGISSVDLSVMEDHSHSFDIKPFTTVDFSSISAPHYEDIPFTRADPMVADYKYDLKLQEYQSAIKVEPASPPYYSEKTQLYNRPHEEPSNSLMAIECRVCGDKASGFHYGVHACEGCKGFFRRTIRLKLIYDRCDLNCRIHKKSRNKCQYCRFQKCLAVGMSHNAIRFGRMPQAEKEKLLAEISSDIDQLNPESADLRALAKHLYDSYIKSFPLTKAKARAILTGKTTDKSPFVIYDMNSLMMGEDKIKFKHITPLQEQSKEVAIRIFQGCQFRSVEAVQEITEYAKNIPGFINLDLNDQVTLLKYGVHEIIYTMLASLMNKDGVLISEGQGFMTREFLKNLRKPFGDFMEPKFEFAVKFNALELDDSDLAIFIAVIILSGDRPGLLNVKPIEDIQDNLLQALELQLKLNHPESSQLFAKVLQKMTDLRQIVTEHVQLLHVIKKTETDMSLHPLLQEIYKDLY
Peroxisome proliferator-activated receptor gamma (Homo sapiens), sequence (P37231 whole entry, looked up, the tested form may be a part): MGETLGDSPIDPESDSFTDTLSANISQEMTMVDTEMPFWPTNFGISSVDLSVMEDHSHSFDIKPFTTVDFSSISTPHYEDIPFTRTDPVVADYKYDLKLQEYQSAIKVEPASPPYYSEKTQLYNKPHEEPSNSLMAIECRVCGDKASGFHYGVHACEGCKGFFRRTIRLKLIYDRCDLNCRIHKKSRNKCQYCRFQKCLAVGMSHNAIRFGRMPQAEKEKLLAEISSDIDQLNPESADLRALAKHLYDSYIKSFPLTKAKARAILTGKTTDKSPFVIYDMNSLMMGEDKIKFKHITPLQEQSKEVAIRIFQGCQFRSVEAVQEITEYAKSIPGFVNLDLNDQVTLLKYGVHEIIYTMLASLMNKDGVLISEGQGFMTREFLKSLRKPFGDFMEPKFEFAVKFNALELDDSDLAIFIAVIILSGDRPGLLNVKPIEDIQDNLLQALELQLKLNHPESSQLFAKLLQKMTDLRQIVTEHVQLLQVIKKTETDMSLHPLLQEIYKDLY
AR (gene 367), sequence (P10275 whole entry, looked up): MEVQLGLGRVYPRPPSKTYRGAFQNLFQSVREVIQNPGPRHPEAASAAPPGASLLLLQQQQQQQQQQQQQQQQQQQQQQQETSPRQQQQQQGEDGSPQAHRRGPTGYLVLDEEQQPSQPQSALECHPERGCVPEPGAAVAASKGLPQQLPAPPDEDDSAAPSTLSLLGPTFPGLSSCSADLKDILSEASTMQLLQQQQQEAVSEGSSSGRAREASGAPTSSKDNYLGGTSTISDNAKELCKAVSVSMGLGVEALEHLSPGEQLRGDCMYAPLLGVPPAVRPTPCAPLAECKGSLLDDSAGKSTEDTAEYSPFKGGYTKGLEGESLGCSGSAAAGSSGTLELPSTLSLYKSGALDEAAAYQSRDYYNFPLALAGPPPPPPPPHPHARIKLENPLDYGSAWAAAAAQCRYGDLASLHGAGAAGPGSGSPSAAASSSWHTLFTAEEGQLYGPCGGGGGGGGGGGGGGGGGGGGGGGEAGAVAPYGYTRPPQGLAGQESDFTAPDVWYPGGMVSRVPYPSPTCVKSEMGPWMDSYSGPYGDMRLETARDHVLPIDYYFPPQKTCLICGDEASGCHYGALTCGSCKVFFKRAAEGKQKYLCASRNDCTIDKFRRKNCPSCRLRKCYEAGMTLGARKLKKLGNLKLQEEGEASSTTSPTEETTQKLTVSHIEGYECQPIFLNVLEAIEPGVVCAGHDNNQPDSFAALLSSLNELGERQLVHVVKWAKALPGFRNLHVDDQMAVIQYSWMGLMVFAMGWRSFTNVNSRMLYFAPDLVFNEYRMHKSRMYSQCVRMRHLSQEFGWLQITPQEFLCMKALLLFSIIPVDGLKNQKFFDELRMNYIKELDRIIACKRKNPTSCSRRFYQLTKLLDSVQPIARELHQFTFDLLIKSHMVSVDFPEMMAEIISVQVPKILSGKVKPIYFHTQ
Estrogen receptor beta (Homo sapiens), sequence (Q92731 whole entry, looked up, the tested form may be a part): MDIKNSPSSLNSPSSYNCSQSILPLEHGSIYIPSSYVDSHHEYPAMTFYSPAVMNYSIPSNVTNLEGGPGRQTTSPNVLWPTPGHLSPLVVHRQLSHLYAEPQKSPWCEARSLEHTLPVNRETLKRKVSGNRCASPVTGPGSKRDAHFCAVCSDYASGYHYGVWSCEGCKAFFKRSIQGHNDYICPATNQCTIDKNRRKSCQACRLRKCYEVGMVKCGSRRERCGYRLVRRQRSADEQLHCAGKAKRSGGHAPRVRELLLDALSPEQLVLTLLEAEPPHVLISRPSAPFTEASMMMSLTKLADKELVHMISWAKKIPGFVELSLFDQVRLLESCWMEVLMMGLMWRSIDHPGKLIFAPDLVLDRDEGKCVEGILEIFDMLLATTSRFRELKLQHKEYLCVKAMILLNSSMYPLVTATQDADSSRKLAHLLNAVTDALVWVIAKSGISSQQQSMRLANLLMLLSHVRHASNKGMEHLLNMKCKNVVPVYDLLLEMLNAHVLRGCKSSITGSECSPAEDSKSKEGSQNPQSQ
frog Thyroid hormone Receptor alpha (TRa), thra-a (gene 397942), sequence (P15204 whole entry, looked up, the tested form may be a part): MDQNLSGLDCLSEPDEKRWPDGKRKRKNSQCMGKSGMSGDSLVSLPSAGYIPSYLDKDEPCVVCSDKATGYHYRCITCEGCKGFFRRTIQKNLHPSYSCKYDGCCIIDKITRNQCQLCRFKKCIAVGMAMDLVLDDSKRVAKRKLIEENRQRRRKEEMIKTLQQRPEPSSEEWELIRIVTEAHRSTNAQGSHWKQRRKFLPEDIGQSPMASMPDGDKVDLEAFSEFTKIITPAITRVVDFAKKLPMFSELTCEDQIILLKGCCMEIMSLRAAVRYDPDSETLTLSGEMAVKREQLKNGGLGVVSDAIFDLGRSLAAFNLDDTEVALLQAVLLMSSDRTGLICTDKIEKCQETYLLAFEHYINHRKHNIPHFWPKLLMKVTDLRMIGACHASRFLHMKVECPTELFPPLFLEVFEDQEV
Estrogen receptor (Homo sapiens), sequence (P03372 whole entry, looked up, the tested form may be a part): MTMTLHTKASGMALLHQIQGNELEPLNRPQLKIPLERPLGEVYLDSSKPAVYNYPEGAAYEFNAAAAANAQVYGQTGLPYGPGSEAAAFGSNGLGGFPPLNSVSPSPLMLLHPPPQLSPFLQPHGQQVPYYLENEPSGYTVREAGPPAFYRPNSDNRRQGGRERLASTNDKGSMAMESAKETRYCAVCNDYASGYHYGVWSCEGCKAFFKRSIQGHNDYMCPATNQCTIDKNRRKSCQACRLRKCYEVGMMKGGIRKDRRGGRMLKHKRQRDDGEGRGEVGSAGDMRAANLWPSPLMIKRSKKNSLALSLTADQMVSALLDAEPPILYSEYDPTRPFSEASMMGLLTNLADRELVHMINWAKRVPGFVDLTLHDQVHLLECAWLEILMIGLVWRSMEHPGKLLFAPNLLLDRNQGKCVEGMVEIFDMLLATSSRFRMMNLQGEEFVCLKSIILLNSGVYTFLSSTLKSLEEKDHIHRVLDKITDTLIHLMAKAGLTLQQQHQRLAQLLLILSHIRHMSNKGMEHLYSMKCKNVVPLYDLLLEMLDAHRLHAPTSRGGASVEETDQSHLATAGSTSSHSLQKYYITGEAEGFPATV

CCCN(CCOc1c(Cl)cc(Cl)cc1Cl)C(=O)n1ccnc1
inactive: [1] | [2] | [3] | [4] | [6] | [9]
active: [5] 33.4 µM | [7] 15.8 µM | [8] 0.11 µM

CC1(C)C(C=C(Cl)Cl)C1C(=O)OC(C#N)c1ccc(F)c(Oc2ccccc2)c1 (stereo not given)
inactive: [10] | [11] | [2] | [13] | [14] | [6] | [15] | [9]
active: [1] 27.5 µM | [12] 27.5 µM | [5] 11.1 µM | [7] 9.66 µM | [8] 0.436 µM

CCC(C)(C)C(=O)OC1=C(c2ccc(Cl)cc2Cl)C(=O)OC12CCCCC2
inactive: [16]

CCCN(CCC)c1c([N+](=O)[O-])cc(C(F)(F)F)cc1[N+](=O)[O-]
inactive: [11] | [17] | [13] | [14] | [6]
active: [1] 27.2 µM | [12] 27.9 µM | [16] 62.7 µM | [5] 27.1 µM | [7] 35.1 µM | [8] 2.85 µM

Oc1ccc(Cl)cc1Cc1ccccc1
active: [12] 2.74 µM | [16] 11.2 µM | [7] 10.1 µM
not listed: [3] | [4] | [5] | [11] | [19]
inactive: all other assays above

O=C(Nc1ccccc1)Nc1cnns1
inactive: [18]

O=[N+]([O-])c1c(Cl)c(Cl)c(Cl)c(Cl)c1Cl
inactive: [17]
active: [16] 74.6 µM

CC1(c2ccc(Oc3ccccc3)cc2)OC(=O)N(Nc2ccccc2)C1=O (stereo not given)
active: [18] 3.35 µM

O=[N+]([O-])/N=C1\NCCN1Cc1ccc(Cl)nc1
inactive: [16]

CCOC1Oc2ccc(OS(C)(=O)=O)cc2C1(C)C (stereo not given)
active: [18] 78.7 µM | [16] 50 µM

CC(C)(C)C(O)C(Oc1ccc(Cl)cc1)n1cncn1 (stereo not given)
inactive: [18]

O=C(O)CCCOc1ccc(Cl)cc1Cl
inactive: [16]

CC(C)(C)C(O)/C(=C\c1ccc(Cl)cc1Cl)n1cncn1 (stereo not given)
active: [18] 79.1 µM

O=S(=O)(O)C(F)(F)C(F)(F)C(F)(F)C(F)(F)C(F)(F)C(F)(F)C(F)(F)C(F)(F)F
inactive: [18] | [3] | [4]
active: [19] 130 µM | [7] 73.1 µM | [8] 57.9 µM

O=C(O)C(F)(F)C(F)(F)C(F)(F)C(F)(F)C(F)(F)C(F)(F)C(F)(F)F
inactive: [18]
